Data: PubChem BioAssay (Tox21)
Records with an inconclusive call do not appear. A call without a number means that no potency is given here. Unmarked numbers belong to inactive results. Activity calls are given as the source filed them. Calls come from the whole dose curve; as a rule, active = well fitted activation curve with a large enough effect in the signal ratio in the repeat runs (not every such curve was filed as active); inconclusive = weak or mixed curves; inactive = flat fitted curve, though single readings scatter; the % refers to the signal ratio.

Assay: qHTS assay to identify small molecule agonists of the hypoxia (HIF-1) signaling pathway (AID 1224846)
Details: HRE-bla ME-180 cells, beta-lactamase ratio, 17 h; series mostly up to 76.8 µM
From the text: U.S. Tox21 Program National Center for Advancing Translational Sciences [NCATS] NIH Chemical Genomics Center [NCGC] U.S. Environmental Protection Agency [EPA] National Institutes of Environmental Health Sciences [NIEHS] National Toxicology Program [NTP] U.S. Food and Drug Administration [FDA] Tox21 Assay Overview: Hypoxia-inducible factor-1 (HIF-1) is the major hypoxia-regulated transcription factor that controls cellular responses to low oxygen concentration. HIF-1 is composed of two subunits: hypoxia responsive HIF-1-alpha and constitutively expressed HIF-1-beta, which is also known as aryl hydrocarbon receptor nuclear translocator. During hypoxic conditions, HIF-1-alpha heterodimerizes with HIF-1-beta and translocates into the nucleus where the HIF-1 complex binds to the hypoxia-response element (HRE) and activates expression of target genes such as VEGF (vascular endothelial growth factor). The HIF-1 pathway is essential to normal growth and development, and is involved in the pathophysiology of cancer, inflammation, and ischemia. Using a beta-lactamase reporter-gene under control of the hypoxia response element, a cell-based assay [CellSensor(TM) HRE-bla ME-180 from Life Technologies, Carlsbad, CA] was used to measure hypoxia-induced signaling. Tox21 10K library compounds were measured for their ability to induce the reporter gene activity.
Tox21 Assay Protocol Summary: HRE-bla ME-180 cells were dispensed at 2,000 cells per well in 6 uL of assay medium containing 0.5% dialyzed FBS into black wall/clear-bottom 1536-well plates using a Multidrop Combi (Thermo Scientific, Waltham, MA) dispenser. After the assay plates were incubated at 37C and 5% CO2 for 5 hrs, 23 nL of compounds dissolved in DMSO, positive controls or DMSO only was transferred to each well of the assay plate using a Pintool station (Kalypsys, San Diego, CA). The assay plates were incubated at 37C and 5% CO2 for 17 hrs. One uL of LiveBLAzerTM B/G FRET substrate (CCF4-AM) (Life Technologies) was added to each well using a Flying Reagent Dispenser (Aurora Discovery, San Diego, CA).
In the case of `CC(CC(C)(C)C)CC(C)(C)CC(C)(C)C` (stereo not given), the Potency was “inactive”.
For `O=c1cc[nH]cc1`, the Potency was “inactive”.
In the case of `CCN(CC)c1ccc(C=O)c(O)c1`, the Potency was “inactive”.
With `Cc1ccc2sc3cccc(C)c3c2c1` the Potency was “inactive”.
`COc1cc2ncnc(Nc3cccc(Cl)c3)c2cc1OC` showed an activation of 0.103% [at 15.8 µM].
In the case of `N#CCCOCCC#N`, the Potency was “inactive”.
With `O=C1CCC(=O)N1` the Potency was “inactive”.
For `O[Si](c1ccccc1)(c1ccccc1)c1ccccc1`, the Potency was “inactive”.
For `COC(=O)c1ccc([N+](=O)[O-])cc1`, the Potency was “inactive”.
In the case of `O=C1c2ccccc2C(=O)c2c(Cl)cccc21`, the Potency was “inactive”.
With `[Cl][Sc]([Cl])[Cl]` the Potency was “inactive”.
With `C/C=C/C(=O)OCC(C)C` the Potency was “inactive”.
In the case of `Nc1cc([N+](=O)[O-])ccc1Cl`, the Potency was “inactive”.
With `CC(c1cc(C(C)(C)C)cc(C(C)(C)C)c1O)c1cc(C(C)(C)C)cc(C(C)(C)C)c1O` the Potency was “inactive”.
For `CCC(O)CO` (stereo not given), the Potency was “inactive”.
With `NCc1ccco1` the Potency was “inactive”.
With `CCOc1ccc([N+](=O)[O-])cc1` the Potency was “inactive”.
In the case of `C=CC(=O)OCCOC1C2CCC1C1CC=CC12` (stereo not given), the activation was 0.329% [at 15.8 µM].
In the case of `O=C(Cl)c1ccc(Cl)cc1Cl`, the Potency was “inactive”.
In the case of `COCCC(=O)OC`, the Potency was “inactive”.
In the case of `CCn1c2ccccc2c2ccccc21`, the Potency was “inactive”.
With `CCCCCCCCCCCC(=O)Cl` the Potency was “inactive”.
For `Cc1ccc(N=Nc2c(O)ccc3ccccc23)c(C)c1`, the Potency was “inactive”.
With `CC1CCC(C(C)(C)O)CC1` (stereo not given) the Potency was “inactive”.
With `CSc1nnc(C(C)(C)C)c(=O)[nH]1` the Potency was “inactive”.
In the case of `CCOC=C(C(=O)OCC)C(=O)OCC`, the Potency was “inactive”.
`CCCCNc1ccc(NCCCC)c2c1C(=O)c1ccccc1C2=O` gave an activation of 0.413% [at 15.8 µM].
With `CC(C)(C)c1cc(CCC(=O)OCCSCCOC(=O)CCc2cc(C(C)(C)C)c(O)c(C(C)(C)C)c2)cc(C(C)(C)C)c1O` the Potency was “inactive”.
In the case of `c1ccc2cc3c4ccccc4c4ccccc4c3cc2c1`, the Potency was “inactive”.
In the case of `CC(C)C(=O)C(C)C`, the Potency was “inactive”.
In the case of `Nc1cc([N+](=O)[O-])cc(Cl)c1O`, the Potency was “inactive”.
In the case of `C=CC(C)(C)O`, the Potency was “inactive”.
For `CCSCC`, the Potency was “inactive”.
For `c1ccc(-c2nc3ccccc3[nH]2)cc1`, the Potency was “inactive”.
In the case of `C1CCSC1`, the Potency was “inactive”.
For `CCOc1nc(F)cc2nc(S(=O)(=O)Nc3c(Cl)cccc3C(=O)OC)nn12`, the Potency was “inactive”.
For `Nc1ccc(F)c([N+](=O)[O-])c1`, the Potency was “inactive”.
In the case of `CCC(=O)OC/C=C(\C)CCC=C(C)C`, the Potency was “inactive”.
For `CC1(C)[C@H](C(=O)OCc2cccc(Oc3ccccc3)c2)[C@@H]1C=C(Cl)Cl`, the Potency was “inactive”.
With `O=c1[nH]cccc1O` the Potency was “inactive”.
